# Results filed as inconclusive are left out. Unmarked numbers belong to inactive results. Calls of active or inactive are those of the source. Unless noted, calls come from the whole dose curve; as a rule, active = well fitted cell-killing curve with a large enough effect in the repeat runs; inconclusive = weak or mixed curves, or effect the other way; inactive = flat fitted curve, though single readings scatter. Positions of bridges follow the written chain, without caps; N, C: chain ends. Non-standard residues stand in square brackets, D forms with d. Residues, ends and D or L forms follow the SMILES beside them. *: point of attachment. X2 = CC[C@H](C)CCCCC(=O)*; Dab = NCC[C@H](N)C(=O)O
# Test system: not listed separately
# Assay: qHTS assay to identify small molecule that activate the aryl hydrocarbon receptor (AhR) signaling pathway - cell viability counter screen (AID 743086); note: nearly all actives have a fitted effect of over 45% in size; note: potency is the fitted concentration of half-maximal effect;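 for viability change, negative = cytotoxic: HepG2 liver cells carrying the AhR DRE luciferase reporter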
# Conditions: HepG2-AhR-luc viability, CellTiter-Fluor, 24 h; series mostly up to 70.3 µM; viability change, negative = cytotoxic: at the top concentration
# In short: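 HepG2-AhR-luc (HG2L7.5c1) cells, 4000/well, treated 24 h at 37 C with compound; viability measured as CellTiter-Fluor fluorescence after 30 min in the same wells as the luciferase read.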
# % is set by controls: 0 for no effect and ±100 for the full control effect.
SMILES,"viability change, negative = cytotoxic",Potency
CCCCC(F)(F)[C@@]1(O)CC[C@H]2[C@@H](CC(=O)[C@@H]2CCCCCCC(=O)O)O1,-20.5%,
C[C@H](CSC(=O)c1ccccc1)C(=O)N1C[C@@H](Sc2ccccc2)C[C@H]1C(=O)O,-7.98%,
CC1(C)N=C(N)N=C(N)N1c1ccc(Cl)cc1,2.85%,
N[C@@H](C(=O)N[C@@H]1C(=O)N2C(C(=O)O)=C(Cl)CC[C@H]12)c1ccccc1,-10.5%,
O=P(O)(O)OC(Cn1cncn1)(Cn1cncn1)c1ccc(F)cc1F,-18.8%,
CCCCCCCCCCCCCCCCCC(=O)OCCO,22.2%,
Cc1nnc(C(C)C)n1C1C[C@H]2CC[C@@H](C1)N2CC[C@H](NC(=O)C1CCC(F)(F)CC1)c1ccccc1 (some centres not stated),8.81%,
CCC(=O)OCC(=O)[C@@]1(OC(=O)CC)[C@@H](C)C[C@H]2[C@@H]3CCC4=CC(=O)C=C[C@]4(C)[C@@]3(Cl)[C@@H](O)C[C@@]21C,5.07%,
O=c1[nH]cnc2[nH]cc(CN3CCCCC3)c12,-1.86%,
CC(C)(C)NC(=O)[C@H]1CC[C@H]2[C@@H]3CC=C4C=C(C(=O)O)CC[C@]4(C)[C@H]3CC[C@]12C,18.1%,
C[N+]1(C)CCN(CC(O)(c2ccccc2)C2CCCCC2)CC1 (configuration not stated),8.78%,
CN[C@@H]1[C@@H](O)[C@@H](O[C@@H]2[C@@H](O)[C@H](OC3OC(CN)=CCC3N)[C@@H](N)C[C@H]2N)OC[C@]1(C)O (some centres not stated),4.82% [at 32.5 µM],
O=C(O)c1ccc(OCCn2ccnc2)cc1,12.6%,
CCCC(=O)N1CCCN(c2nc(N)c3cc(OC)c(OC)cc3n2)CC1,1.45%,
CO[C@H]1C[C@H](O[C@H]2[C@H](C)O[C@@H](O[C@@H]3/C(C)=C/C[C@@H]4C[C@@H](C[C@]5(C=C[C@H](C)[C@@H](C6CCCCC6)O5)O4)OC(=O)[C@@H]4C=C(C)[C@@H](O)[C@H]5OC/C(=C\C=C\[C@@H]3C)[C@]54O)C[C@@H]2OC)O[C@@H](C)[C@@H]1O,8.41%,
OCC(O)COc1ccc(Cl)cc1 (configuration not stated),17.6%,
CC(C(=O)O)c1ccc(C2CCCCC2)c2ccccc12 (configuration not stated),-10.4%,
C/C=C1\NC(=O)[C@H]2CSSCC/C=C/[C@H](CC(=O)N[C@H](C(C)C)C(=O)N2)OC(=O)C(C(C)C)NC1=O (some centres not stated),,15 µM (active)
Cn1cc(NC(=O)c2cc(NC(=O)c3cc(NC=O)cn3C)cn2C)cc1C(=O)NCCC(=N)N,7.02%,
CO[C@H]1C[C@H](O[C@H]2[C@H](C)[C@@H](O[C@@H]3O[C@H](C)C[C@H](N(C)C)[C@H]3OC(C)=O)[C@@H](C)C[C@]3(CO3)C(=O)[C@H](C)[C@@H](OC(C)=O)[C@@H](C)[C@@H](C)OC(=O)[C@@H]2C)O[C@@H](C)[C@@H]1OC(C)=O,10.3% [at 32.5 µM],
CO[C@H]1[C@@H](O)[C@H](N)[C@@H](O[C@H]2O[C@H]([C@H](C)N)CC[C@H]2N)[C@H](O)[C@@H]1N(C)C(=O)CN,17.1%,
CCCC(CCC)C(N)=O,22.9%,
O=C(Cn1c(=O)sc2ccc(Cl)cc21)N1CCN(CCO)CC1,-1.13%,
CCCCCCCCCCCCCCCC(=O)OC[C@@H](COP(=O)([O-])OCC[N+](C)(C)C)OC(=O)CCCCCCCCCCCCCCC,29.3%,
CC[C@H](C)CCCCC(=O)N[C@@H](CCN)C(=O)N[C@H](C(=O)N[C@@H](CCN)C(=O)N[C@H]1CCNC(=O)[C@H]([C@@H](C)O)NC(=O)[C@H](CCN)NC(=O)[C@H](CCN)NC(=O)[C@H](CC(C)C)NC(=O)[C@@H](CC(C)C)NC(=O)[C@H](CCN)NC1=O)[C@@H](C)O (X2-[Dab]T[Dab][Dab][Dab][dL]L[Dab][Dab]T; lactam 4-C),3.24%,
N[C@H](CCC(=O)O)C(=O)O,7%,

# Molecular target: Peroxisome proliferator-activated receptor gamma (Homo sapiens) (UniProt P37231)
# Sequence (P37231 whole entry, looked up): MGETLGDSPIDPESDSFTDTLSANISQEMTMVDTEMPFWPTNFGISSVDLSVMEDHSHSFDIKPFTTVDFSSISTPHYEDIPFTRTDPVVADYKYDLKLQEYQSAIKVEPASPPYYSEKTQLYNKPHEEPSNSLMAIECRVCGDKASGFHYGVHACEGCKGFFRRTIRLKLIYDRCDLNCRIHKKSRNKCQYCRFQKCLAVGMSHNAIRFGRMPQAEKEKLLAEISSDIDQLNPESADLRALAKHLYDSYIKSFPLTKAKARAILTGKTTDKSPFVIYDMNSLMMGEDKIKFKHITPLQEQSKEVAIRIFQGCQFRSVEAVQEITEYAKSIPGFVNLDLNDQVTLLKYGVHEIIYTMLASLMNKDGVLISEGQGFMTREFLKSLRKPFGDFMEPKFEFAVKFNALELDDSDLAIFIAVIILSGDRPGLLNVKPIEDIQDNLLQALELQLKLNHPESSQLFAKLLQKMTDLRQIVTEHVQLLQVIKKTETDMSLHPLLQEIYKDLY
# Assay: qHTS assay to identify small molecule agonists of the peroxisome proliferator-activated receptor gamma (PPARg) signaling pathway (AID 743094; active = well fitted activation curve with a large enough effect in the signal ratio in the repeat runs, not every such curve was filed as active; the % refers to the signal ratio)
# Conditions: HEK293H PPARg-UAS-bla, beta-lactamase FRET ratio, 17 h; series mostly up to 57 µM; activation: at the top concentration
# In short: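 Quantitative HTS agonist mode: stable HEK293H line with UAS-beta-lactamase reporter under PPARg control, 17 h compound exposure at 37C, fluorescence after 1 h FRET substrate loading at room temperature.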
row,SMILES,activation
1,CN=C(NC)NCc1ccccc1,-4.62%
2,C[C@@H]1C/C=C/C=C/C=C/C=C/[C@H](O[C@@H]2O[C@H](C)[C@@H](O)[C@H](N)[C@@H]2O)C[C@@H]2O[C@](O)(C[C@@H](O)C[C@H]3O[C@@H]3/C=C/C(=O)O1)C[C@H](O)[C@H]2C(=O)O,0.561%
3,CCCCOC(=O)C(=O)Nc1cccc(-c2nn[nH]n2)c1,-2.18%
4,CC[C@H](CC[C@@H](C)[C@H]1CC[C@H]2[C@@H]3CC=C4C[C@@H](O)CC[C@]4(C)[C@H]3CC[C@]12C)C(C)C,-0.187%
5,CC(=O)N[C@@H](CC(=O)N[C@@H](CCC(=O)O)C(=O)O)C(=O)O,1.6%
6,CCOC(=O)[C@H](CCc1ccccc1)N[C@H]1CCCN2CCC[C@@H](C(=O)O)N2C1=O,-1.76%
7,C=C1c2c(Cl)ccc(O)c2C(O)=C2C(=O)[C@]3(O)C(O)=C(C(N)=O)C(=O)[C@@H](N(C)C)[C@@H]3[C@@H](O)[C@H]12,-1.36% [at 26.2 µM]
8,CC(=O)O[C@H]1CC[C@@]2(C)C(=CC[C@H]3[C@@H]4CC[C@H](C(C)=O)[C@@]4(C)CC[C@@H]32)C1,0.124%
9,CS(=O)(=O)NC(=O)CCC/C=C\C[C@H]1C(=O)C[C@@H](O)[C@@H]1/C=C/[C@H](O)COc1ccccc1,-0.174%
10,C[C@H](CSC(=O)c1ccccc1)C(=O)N1C[C@@H](Sc2ccccc2)C[C@H]1C(=O)O,-2%
11,N[C@@H](C(=O)N[C@@H]1C(=O)N2C(C(=O)O)=C(Cl)CC[C@H]12)c1ccccc1,-0.993%
12,O=P(O)(O)OC(Cn1cncn1)(Cn1cncn1)c1ccc(F)cc1F,-4.21%
13,CCCCCCCCCCCCCCCCCC(=O)OCCO,0.637%
14,Cc1nnc(C(C)C)n1C1C[C@H]2CC[C@@H](C1)N2CC[C@H](NC(=O)C1CCC(F)(F)CC1)c1ccccc1 (some centres not stated),-5.52%
15,O=c1[nH]cnc2[nH]cc(CN3CCCCC3)c12,0.834%
16,CN[C@@H]1[C@@H](O)[C@@H](O[C@@H]2[C@@H](O)[C@H](OC3OC(CN)=CCC3N)[C@@H](N)C[C@H]2N)OC[C@]1(C)O (some centres not stated),5.56% [at 26.2 µM]
17,O=C(O)c1ccc(OCCn2ccnc2)cc1,-5.87%
18,OCC(O)COc1ccc(Cl)cc1 (configuration not stated),2.83%
19,Cn1cc(NC(=O)c2cc(NC(=O)c3cc(NC=O)cn3C)cn2C)cc1C(=O)NCCC(=N)N,4.88%
20,CO[C@H]1C[C@H](O[C@H]2[C@H](C)[C@@H](O[C@@H]3O[C@H](C)C[C@H](N(C)C)[C@H]3OC(C)=O)[C@@H](C)C[C@]3(CO3)C(=O)[C@H](C)[C@@H](OC(C)=O)[C@@H](C)[C@@H](C)OC(=O)[C@@H]2C)O[C@@H](C)[C@@H]1OC(C)=O,1.26% [at 26.2 µM]
21,CO[C@H]1[C@@H](O)[C@H](N)[C@@H](O[C@H]2O[C@H]([C@H](C)N)CC[C@H]2N)[C@H](O)[C@@H]1N(C)C(=O)CN,0.397%
22,CCCC(CCC)C(N)=O,2.75%
23,O=C(Cn1c(=O)sc2ccc(Cl)cc21)N1CCN(CCO)CC1,-4.19%
24,CCCCCCCCCCCCCCCC(=O)OC[C@@H](COP(=O)([O-])OCC[N+](C)(C)C)OC(=O)CCCCCCCCCCCCCCC,-4%
25,CC[C@H](C)CCCCC(=O)N[C@@H](CCN)C(=O)N[C@H](C(=O)N[C@@H](CCN)C(=O)N[C@H]1CCNC(=O)[C@H]([C@@H](C)O)NC(=O)[C@H](CCN)NC(=O)[C@H](CCN)NC(=O)[C@H](CC(C)C)NC(=O)[C@@H](CC(C)C)NC(=O)[C@H](CCN)NC1=O)[C@@H](C)O (X2-[Dab]T[Dab][Dab][Dab][dL]L[Dab][Dab]T; lactam 4-C),-8.69%
26,N[C@H](CCC(=O)O)C(=O)O,-1.79%
